Experimental data published in PubChem BioAssay (NCI).
About 79,000 compounds went through this panel and 15% of them were active in at least one assay; those are over-represented in the sample as a whole. A number with no mark means an inactive call. Activity calls are given as the source filed them. No stated cut-off is given here; in the data, active means growth inhibition above about 70%; inactive means the rest.

Assays:
[1] = NCI Yeast Anticancer Drug Screen. Data for the rad50 strain (AID 155);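 further: 0% = growth of vehicle-only cultures of the same strain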; settings: S. cerevisiae rad50 strain growth inhibition; at 50.0 µM; hits give high values
Outline: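 Yeast carrying a defined DNA repair defect were exposed to test compounds, and growth was compared with vehicle-treated controls to give percent inhibition.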

[2] = NCI Yeast Anticancer Drug Screen. Data for the mec2-1 strain (AID 157); settings: S. cerevisiae mec2-1 strain, at 50.0 µM, hits give high values
Outline: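 Test agents were screened against the mec2-1 yeast strain, with defined DNA repair or cell cycle alteration. Growth was scored as inhibition against vehicle-only controls.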

[3] = NCI Yeast Anticancer Drug Screen. Data for the sgs1 mgt1 strain (AID 161);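 further: 0% = growth of cultures given vehicle only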; settings: S. cerevisiae sgs1 mgt1 strain, at 50.0 µM, hits give high values
Outline: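 Read-out: growth inhibition vs vehicle controls. Cells: mutant yeast strain deficient in DNA damage repair.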

[4] = NCI Yeast Anticancer Drug Screen. Data for the cln2 rad14 strain (AID 165);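 further: 0% = growth equal to vehicle treated cultures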; settings: S. cerevisiae cln2 rad14 strain, at 50.0 µM, hits give high values
Outline: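 Growth of compound-exposed yeast (cln2 rad14 genotype) measured and expressed as inhibition relative to vehicle.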

[5] = NCI Yeast Anticancer Drug Screen. Data for the bub3 strain (AID 167); settings: S. cerevisiae bub3 mutant strain, at 50.0 µM, hits give high values
Outline: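 Compounds were applied to a genetically altered yeast strain carrying a cell-cycle control defect. Growth inhibition was scored against vehicle-treated controls.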

[6] = NCI Yeast Anticancer Drug Screen. Data for the mlh1 rad18 strain (AID 175); settings: S. cerevisiae mlh1 rad18 strain growth inhibition; at 50.0 µM; hits give high values
Outline: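 In this whole-cell yeast screen, a strain with altered DNA damage repair is challenged with compound, and its growth is measured against matched vehicle-treated controls.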

| SMILES | growth inhibition [1] | growth inhibition [2] [%] | growth inhibition [3] [%] | growth inhibition [4] [%] | growth inhibition [5] [%] | growth inhibition [6] |
| --- | --- | --- | --- | --- | --- | --- |
| Cc1nc(-c2ccccc2)cc2c1c(=O)oc1ccccc12 | -14.7% | -30.6 | 4 | 6.3 | -5.4 | -8.55% |
| CC(=Nc1ccc(C)cc1)NNc1nc2ccccc2s1 | 15.1% | -7.3 | 13.2 | -37.2 | 17.3 | 25% |
| Cc1ccc2c(c1)[nH]c(=S)n2C=C1C(=O)NC(=O)NC1=O | -6.3% | -27.9 | -38 | -10.6 | -7.35 | -15.4% |
| CC1(C)COC(C23C4C5C2C2C3C4C52I)=N1 (configuration not stated) | 25.9% | 12.4 | 11.2 | 18.2 | 26.6 | 16.6% |
| COc1cc2cccnc2c2[nH]c(=O)c3c(c12)CCC3 | 13.9% | 9.35 | -6 | -16.4 | 7.2 | 7.25% |
| CCCc1[nH]n(-c2cccc([N+](=O)[O-])c2)c(=O)c1N=Nc1ccc(Cl)cc1 | 40.9% | 24.1 | 21.5 | 20.9 | -2.5 | 26.9% |
| O=C(Nc1cccc(Cl)c1)Oc1cccnc1 | -5.1% | -29.9 | 7.7 | -4.55 | -2.85 | -12.6% |
| O=C1N[C@H](Cc2cnc[nH]2)C(=O)N2CCC[C@@H]12 | 15.2% | -3.55 | 8.75 | 16.1 | 9.75 | 23.7% |
| CC(C)=C1CCC(CN2CCOCC2)C1=O (configuration not stated) | 25.2% | 16.4 | 23.1 | 19.6 | -2.6 | 87% (active) |
| CC1CCC(C(C)C)C(OC2(c3ccccc3)OC(=O)c3ccccc32)C1 (configuration not stated) | 23.7% | -5.7 | 15.4 | 8.55 | 8.65 | 16.4% |
| CN(C)C1=NC(NCc2ccccc2)(N(C)C)OC(N(C)C)=N1 (configuration not stated) | 1.95% | 4.9 | 0.55 | 8.7 | 13.7 | 15.5% |
| NC(=S)C(=S)NCCO | 19.2% | 1.7 | -5.7 | -68.2 | -2.7 | -12.1% |
| NC(=S)n1nc(-c2ccccc2)c(N=Nc2cccc([N+](=O)[O-])c2)c1-c1ccccc1 | 32.9% | 7.5 | 31.1 | 19.6 | 0.1 | 10.8% |
| CC(C)c1cccc(C(C)(C)C)n1 | 16.1% | 30.5 | -2.7 | -3.65 | 0.3 | 11.1% |
| CCN(CC)C(=O)C1CCCCN1 (configuration not stated) | 1.65% | 2.6 | 3.1 | -43.2 | -11 | 6.65% |
| C=CCO[Si](C=C)(OCC=C)OCC=C | 31.8% | -10.9 | -5.35 | 10.7 | 9.6 | -3.95% |
| CCC(=O)c1c2c(cc3ccccc13)CCCC2 | 11.7% | -10.7 | 7.3 | 3.85 | 38.2 | 34% |
| CCOC(=O)c1c(C)nc(C)nc1N | 0.2% | -2.5 | -9.85 | -41.5 | -22.1 | 2% |
| CO/C=C/CCCNCc1ccccc1 | -4.5% | -27.4 | 20.6 | 9.7 | 6.3 | 1.2% |
| O=C1CSC(c2c(F)cccc2Cl)N1c1nncs1 (configuration not stated) | 9.4% | -2 | 31.4 | 13 | 29.6 | 10% |
| ClC1CC/C=C\CC/C=C/CCC1Cl (configuration not stated) | 55.7% | 48.1 | 22.1 | 32 | 29.2 | 41.3% |

| SMILES | growth inhibition [1] | growth inhibition [2] [%] | growth inhibition [3] [%] | growth inhibition [4] [%] | growth inhibition [5] [%] | growth inhibition [6] |
| --- | --- | --- | --- | --- | --- | --- |
| COc1ccc(NC(=O)Oc2ccc(OC)cc2)cc1 | 5.75% | 12.2 | 0.75 | 11.2 | 5.5 | -16.1% |
| O=C1NC(N2CCCCC2)=N/C1=C\c1ccc(Cl)cc1 | -7.5% | -7 | 2.4 | 7.55 | -12.3 | -38.5% |
| OCC1OC(n2c(SCc3ccccc3)nc3ccccc32)C(O)C1O (configuration not stated) | -3.5% | 1.45 | -9.1 | -11.9 | 6.4 | 0.1% |
| Cc1nn(-c2ccccc2)c(SC(C)(C)C)c1C=NCCN=Cc1c(C)nn(-c2ccccc2)c1SC(C)(C)C | 28.6% | 15.3 | 18.2 | 24.3 | -5.85 | 18.8% |
| CCOC(=O)C1=C(C)N(Cc2ccccc2)C2(O)C1=CC(=O)C(Cl)=C2Cl (configuration not stated) | 72.8% (active) | 45.5 | 46.8 | 54.9 | 49.5 | 42.4% |
| CC1(CO)OC(n2cnc3c(N)ncnc32)C(O)C1O (configuration not stated) | -25.8% | -30.8 | -52.6 | -8.25 | -14.7 | -29.2% |
| C=CCc1c(O)c2ccccc2[nH]c1=O | -5.35% | 15.6 | -25.9 | 12.7 | 4.45 | 1.5% |
| CC([C@H](c1ccccc1)C1CCC(C(N)=O)(N2CCOCC2)C1)[N+](=O)[O-] (some centres not stated) | 5.8% | 7.9 | 12.3 | 39.1 | 4.45 | 9.85% |
| CC1C2(C)OC(=N)C(C#N)(C(c3ccco3)O2)C1(C#N)C#N (configuration not stated) | 6.75% | 3.1 | -6.55 | 5.95 | -9.65 | -1.4% |
| CN1CCCN(C)CCCN(C)CCCN(C)CCC1 | -19.8% | -2.45 | 7.6 | -4.65 | -24.6 | 11.8% |
| CCOC(=O)c1[nH]c(Cc2[nH]c(Cc3[nH]c(C(=O)OCC)c(C)c3C(=O)OCC)c(C(=O)OCC)c2C)c(C(=O)OCC)c1C | 36.1% | 21.2 | 45.2 | 37.5 | 24.7 | 8.55% |
| CC(=O)C(C(C)=O)[N+](=O)[O-].CC(=O)C(C(C)=O)[N+](=O)[O-].[Cu] | 17.1% | -2.95 | -6.75 | -40.5 | 23.6 | 10.6% |
| COc1ccc2[nH]cc(CC(NC(C)=O)C(=O)O)c2c1 (configuration not stated) | 1.75% | -0.9 | 1.55 | -0.5 | 3.85 | -1.25% |
| CC(c1ccccc1)C1CC(=O)N(C)C1=O (configuration not stated) | 7.85% | -15 | 0.45 | -19.9 | -23.8 | 2.35% |
| Oc1c(C(O)N2CCOCC2)cc(C(O)N2CCOCC2)c(O)c1O (configuration not stated) (tested in a mixture with another compound) | -3.3% | -11.1 | -17 | -16.2 | -3.15 | 9.75% |
| O=C1CCC(=O)N1Cc1ccccc1N=[N+]([O-])c1ccccc1CN1C(=O)CCC1=O | -37.2% | -14.7 | 1.75 | -0.55 | -19.5 | -15.9% |
| CC(C)C(CN)(C(C)C)C(C)C | 2.35% | 9.65 | -8.65 | 8.55 | 5.3 | -8.6% |
| COC(=O)c1ccc(C(=O)O)cc1 | 5.35% | -2.65 | -8.15 | -6.55 | 0.65 | -6.5% |
| c1ccc(COC2COC(OCc3ccccc3)C(OCc3ccccc3)C2OCc2ccccc2)cc1 (configuration not stated) | 1.05% | -3.45 | 3.4 | -36.4 | 12.4 | -3.3% |
| COc1ccc(C(CCOS(=O)(=O)c2ccc(Br)cc2)(c2ccc(OC)cc2)c2ccc(OC)cc2)cc1 | 0.9% | 12.8 | -13.1 | -23.6 | 0 | 15.6% |
| O=[N+]([O-])c1ccc(CCO)cc1 | -4.15% | -26.1 | -6.85 | -15.4 | -10.5 | -4.6% |
